From PubChem BioAssay
HSF1 inh: HSF1 inhibition. NIH3T3-HGL HSE-luciferase, MG132-induced, luminescence 8 h; stronger effect = lower value. activity change, negative = inhibition, % at 7.5 µM (by protocol). 300,000 compounds, 0.77% hits;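 active = more than half of replicate wells show activity change below -50%, luminescence cut by over half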;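 also: luciferase reports HSF-1 transcriptional activity via heat shock element; 0% = median of DMSO wells and -100% = zero luminescence signal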
Hsp70 act: Hsp70 transcriptional activation, primary screen | AID 1203 | 200,000 compounds, 0.04% hits | activation, % at 10 µM | HeLa Hsp70 promoter luciferase reporter, luminescence; scaled: vehicle 0, proteasome-inhibitor control 100%;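 active = activation above the mean across all tested compounds plus 3 SD, cutoff set per campaign, cut at about 5.5% in these data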;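 also: 100% = MG132 at 30 µM as the positive control and 0% = DMSO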
HSF1 activator: increases HSF-1 driven luciferase reporter signal; NIH3T3-HGL HSF-1 luciferase reporter, MG132, 8 h; 100% = twice DMSO control signal; activation, % at 9 µM; 300,000 compounds, 1.7% hits;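 active = mean replicate activation of at least 50% with a set share of replicates each reaching 50%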;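 also: 0% = median of the neutral control wells and 100% = twice that signal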
S1P4 ag: human S1P4 receptor agonism | O95977 | S1P4-expressing cell line, agonist reporter assay | activation, % at 4.98 µM | 220,000 compounds, 0.35% hits | AID 1509; in the data active = activation above about 11%;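 also: 0% = DMSO vehicle and 100% = reference agonist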
Target sequence (O95977 whole entry, looked up): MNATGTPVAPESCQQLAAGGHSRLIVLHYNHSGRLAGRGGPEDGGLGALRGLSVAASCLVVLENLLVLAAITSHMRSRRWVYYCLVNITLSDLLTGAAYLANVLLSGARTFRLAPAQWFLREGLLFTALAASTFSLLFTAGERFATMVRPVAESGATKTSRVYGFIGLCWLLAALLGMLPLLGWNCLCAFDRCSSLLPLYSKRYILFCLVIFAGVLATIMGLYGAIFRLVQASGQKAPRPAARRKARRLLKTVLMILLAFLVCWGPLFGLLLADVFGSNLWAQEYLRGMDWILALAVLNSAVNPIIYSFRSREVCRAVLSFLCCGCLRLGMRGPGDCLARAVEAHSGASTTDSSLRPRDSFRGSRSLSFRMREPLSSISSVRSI
S1P3 antag: S1P3 (human) receptor antagonism; Q99500; CHO S1P3 NFAT-BLA reporter, FRET fluorescence, antagonist mode; AID 485; inhibition, % at 4.98 µM; 170,000 compounds, 0.27% hits;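 active = inhibition above the plate cutoff, the mean inhibition of test wells on that plate plus 3 SD, cut at about 28% in these data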;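 also: cells challenged with S1P at its EC80 of 0.8 µM; blue over green emission ratio from cleaved BLA substrate after 4 h stimulation; 0% = S1P-stimulated wells and 100% = unstimulated DMSO-only wells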
S1P4 antag: blocks the human S1P4 receptor; O95977; S1P4-expressing cells, antagonist mode, reporter read-out; inhibition, % at 4.98 µM; 220,000 compounds, 0.26% hits; AID 1510; in the data active = inhibition above about 29%;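 also: 0% = wells stimulated with agonist and 100% = vehicle wells without agonist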
An asterisk follows results filed as active; . = not tested or not shown. Sampled rows, rich in hits. Any-hit rate of the full collection: about 2.9%.

SMILES	HSF1 inh	Hsp70 act	HSF1 activator	S1P4 ag	S1P3 antag	S1P4 antag
Cc1nc(SCC(=O)c2cccs2)c2oc3ccccc3c2n1	33	1	51*	-3	.	8
O=C(NCC1COc2ccccc2O1)c1ccc(Cl)cc1 (stereo not given)	31	0	62*	1	-15	-7
CCN(CC)c1ccc(/C=N/NC(=S)NCc2ccccc2)cc1	11	0	27	1	.	-11
O=C(c1ccc(COc2ccc(Cl)cc2)cc1)N1CCCCC1	29	0	54*	3	-1	-43
COc1ccc(NC(=O)c2ccc3nc(C)sc3c2)cc1	-44	.	-50	.	.	.
O=C1OCCN1CCNCc1cn(-c2ccc(F)cc2)nc1-c1ccccc1Cl	-14	0	-33	2	-23	-16
CC(=O)NCC1=C(NC(C)=O)C2CC1C(C)(C)C2C (stereo not given)	-53*	0	-65	1	-10	-18
O=C(CSc1nnc(Nc2ccccc2)s1)Nc1cccc(S(=O)(=O)N2CCCCC2)c1	11	0	7	0	-3	-5
COC(=O)c1ccc2c(CCO)c[nH]c2c1	3	.	2	.	.	.
Cc1ccc2cc(CCNC(=O)c3cccs3)c(=O)[nH]c2c1	.	0	.	3	-2	-2
Oc1ccccc1Cc1c(O)ccc2ccccc12	64	.	101*	.	.	.
CCn1cc(C(=O)NCCCOC)c(=O)c2cc(S(=O)(=O)N3CCCC3)ccc21	2	.	-2	.	.	.
O=[N+]([O-])c1ccc2nc(-c3ccc(Cl)cc3)[nH]c2c1	32	0	80*	1	7	1
C=CCNC(=S)NNC(=O)C(CCCC)CC(O)COCC(C)C (stereo not given)	-6	.	5	0	-13	-3
CC(C)NC(=O)NC(=O)COc1ccc(Br)cc1Br	70	0	87*	0	-15	-9
O=C(CSc1nnc(-c2ccc(Br)o2)n1Cc1ccccc1)c1ccccc1F	32	1	72*	-1	58*	0
CCCn1c(SCC(=O)c2c[nH]c3ccccc23)nnc1-c1ccncc1	5	0	21	0	5	-8
CCN(CCCNC(=O)CNC(=O)c1nn(-c2ccc(OC)cc2OC)c(=O)c2ccccc12)c1cccc(C)c1	59	.	61*	.	.	.
Cc1ccc(CNC(=O)c2cn(C3CCCCC3)c(=O)c3c2c2ccccc2n3C)o1	55	0	79*	1	.	-1
O=C1/C(=C/c2ccccc2[N+](=O)[O-])COc2ccccc21	110	2	141*	3	17	21
COc1ccc(OC)c(/C=C/C(=O)N2C(=O)c3cccc(N)c3C2=O)c1	83	0	86*	0	7	-11
Cc1ccc(C2=Nc3ccccc3NC(C)(c3ccc(C)o3)C2)o1 (stereo not given)	40	1	53*	0	-8	2
COc1ccc(C(=O)Nc2ccc(OCc3ccccc3)cc2)cc1[N+](=O)[O-]	-61*	0	-67	2	.	-3
O=C(NC(=S)Nc1ccc(F)cc1)c1ccc2c(c1)OCCO2	-68*	0	-73	0	-9	-17
O=C(Nc1c2c(nn1-c1ccc(Cl)cc1)CS(=O)(=O)C2)c1ccccc1	4	.	-3	.	.	.
SMILES	HSF1 inh	Hsp70 act	HSF1 activator	S1P4 ag	S1P3 antag	S1P4 antag
CCOC(=O)C1=C(C)NC(C)=C(C(=O)OCC)C1/C=C/c1ccccc1OC	26	0	67*	-1	-5	-5
O=C(COC(=O)c1cncc(Br)c1)NCCC1=CCCCC1	5	0	1	0	7	-7
COc1ccc(N=c2oc3ccc(OC)cc3cc2-c2nc3ccccc3[nH]2)cc1	31	0	58*	2	.	-14
O=C(N/N=C/c1cc(Br)c(O)c(Br)c1O)c1ccc2c(c1)OCCO2	-12	.	-1	.	.	.
CN(C)c1cccc(C(=O)Nc2cccc(F)c2)c1	-3	0	-16	1	6	-3
O=S(=O)(Nc1ccc2c(c1)nc1n2CCN(Cc2ccccc2)C1)c1ccc(Cl)cc1	35	0	67*	-1	3	0
Cc1ccc(CS(=O)(=O)c2ncc(Cl)c(C(=O)Nc3ccc(OC(F)F)cc3)n2)cc1	11	.	8	.	.	.
O=C(CSc1nncc2ccccc12)Nc1cccc(O)c1	28	.	67*	.	.	.
COC(=O)Nc1sc(C(=O)N(C)C)c(C)c1C(=O)OC	-11	0	10	1	.	-9
Cc1ccc(-c2cc(-c3ccc(F)cc3)n[nH]2)c(O)c1	26	.	30	.	.	.
COc1cc(/C=c2\s/c(=C\C(=O)C(C)(C)C)[nH]c2=O)cc(OC)c1OC	7	0	15	-1	16	-28
CCCCN(Cc1ccccc1)S(=O)(=O)c1cc(Br)cc2c1N(C(C)=O)C(C)C2 (stereo not given)	6	0	9	-1	.	-9
O=C(NC1CCCCC1)C(c1ccccc1)N1CCc2ccccc21 (stereo not given)	0	0	18	0	.	-1
O=C(O)c1ccc(S(=O)(=O)NC2CCCCCC2)cc1	-1	.	17	.	.	.
COc1cccc(C(=O)NCCS(=O)(=O)NCCc2ccccc2)c1	34	.	59*	.	.	.
Cc1nc2ccc(N)cc2c(=O)n1Cc1ccc(Cl)cc1	5	0	4	-2	22	-14
CCC(C)n1c(SC(C)C#N)nc2ccccc2c1=O (stereo not given)	-85*	0	-88	0	5	0
CS(=O)(=O)c1ccccc1COC(=O)Nc1ccc(Cl)cc1	9	0	4	-1	.	-11
COc1ccc(S(=O)(=O)Nc2ccccc2OC)cc1NC(=O)Cc1cccs1	-1	0	3	1	-9	-9
Cc1ccc(/C=N/Nc2nc3ccccc3[nH]2)s1	440	0	452*	3	7	-13
O=C(CCc1nc2ccccc2c(=O)[nH]1)NNC(=O)COc1ccccc1Cl	-1	.	-7	.	.	.
COc1ccc(/C=C/C(=O)Nc2ccccc2C(=O)O)cc1OC	-56*	0	-59	-1	-5	-36
COc1ccc(C)cc1NC(=O)c1cnc2scc(C)n2c1=O	.	0	.	0	-19	-13
COC(=O)c1sccc1NC(=O)CC1C(=O)NCCN1C(=O)c1ccc(C)c(C)c1 (stereo not given)	-4	.	-4	-1	-7	15
Cc1cccc(CN2CCN(c3ccccn3)CC2)c1	1	-1	-18	1	-4	-1
